From ChEMBL document CHEMBL4513141, “CO-ADD screening of NIH (USA) - Clinical Collection” (2021)
Results with a measured potency or affinity are listed apart.

How the values were obtained:
Staphylococcus aureus = details: Concentration 20 uM; ASSAY_TEST Inhibition of Bacterial Growth; detection method Absorption (OD600); MEDIA CAMHB; plate type 384well; NBS; CORNING #3640; time 18 hr
Escherichia coli = details: Concentration 20 uM; ASSAY_TEST Inhibition of Bacterial Growth; detection method Absorption (OD600); MEDIA CAMHB; plate type 384well; NBS; CORNING #3640; time 18 hr

CC(C)C[C@H](NC(=O)[C@@H](O)[C@H](N)Cc1ccccc1)C(=O)O [UBENIMEX]
Inhibition (Staphylococcus aureus): 8.9%
Inhibition (Escherichia coli): -1.57%

CCCCCCCCCCC[C@@H](C[C@@H]1OC(=O)[C@H]1CCCCCC)OC(=O)[C@H](CC(C)C)NC=O [ORLISTAT]
Inhibition (Staphylococcus aureus): 11.59%
Inhibition (Escherichia coli): -4.78%

COCCCC/C(=N\OCCN)c1ccc(C(F)(F)F)cc1.O=C(O)/C=C\C(=O)O [FLUVOXAMINE MALEATE]
Inhibition (Staphylococcus aureus): 7.49%
Inhibition (Escherichia coli): 3.58%

O=C(C1CCCCC1)N1CC(=O)N2CCc3ccccc3C2C1 (stereo not drawn) [PRAZIQUANTEL]
Inhibition (Staphylococcus aureus): 20.65%
Inhibition (Escherichia coli): 3.85%

NS(=O)(=O)Cc1noc2ccccc12 [ZONISAMIDE]
Inhibition (Staphylococcus aureus): 1.04%
Inhibition (Escherichia coli): 0.42%

Cc1ccc(O)c([C@H](CCN(C(C)C)C(C)C)c2ccccc2)c1.O=C(O)C(O)C(O)C(=O)O [TOLTERODINE TARTRATE]
Inhibition (Staphylococcus aureus): -0.49%
Inhibition (Escherichia coli): -0.28%

Cl.NC12CC3CC(CC(C3)C1)C2 [AMANTADINE HYDROCHLORIDE]
Inhibition (Staphylococcus aureus): 17.85%
Inhibition (Escherichia coli): -0.07%

Cl.Clc1cccc(Cl)c1NC1=NCCN1 [CLONIDINE HYDROCHLORIDE]
Inhibition (Staphylococcus aureus): 11.8%
Inhibition (Escherichia coli): 4.68%

CN(C)CCOC(c1ccc(Cl)cc1)c1ccccn1.O=C(O)/C=C\C(=O)O (stereo not drawn) [CARBINOXAMINE MALEATE]
Inhibition (Staphylococcus aureus): 10.84%
Inhibition (Escherichia coli): 3.54%

CCN1CCC[C@H]1CNC(=O)c1cc(S(N)(=O)=O)ccc1OC [LEVOSULPIRIDE]
Inhibition (Staphylococcus aureus): 7.78%
Inhibition (Escherichia coli): 3.44%

CN(C)CCC[C@@]1(c2ccc(F)cc2)OCc2cc(C#N)ccc21.O=C(O)C(=O)O [ESCITALOPRAM OXALATE]
Inhibition (Staphylococcus aureus): 8.47%
Inhibition (Escherichia coli): 3.57%

Cl.O=C1[C@H]2CCCC[C@H]2C(=O)N1CCCCN1CCN(c2nsc3ccccc23)CC1
Inhibition (Staphylococcus aureus): 14.1%
Inhibition (Escherichia coli): 0.37%

CCC(=O)O[C@]1(C(=O)SCF)[C@H](C)C[C@H]2[C@@H]3C[C@H](F)C4=CC(=O)C=C[C@]4(C)[C@@]3(F)[C@@H](O)C[C@@]21C [FLUTICASONE PROPIONATE]
Inhibition (Staphylococcus aureus): -21.58%
Inhibition (Escherichia coli): 6.95%

CCOC(=O)C1=C(C)NC(C)=C(C(=O)OC)C1c1cccc([N+](=O)[O-])c1 (stereo not drawn) [NITRENDIPINE]
Inhibition (Staphylococcus aureus): 11.21%
Inhibition (Escherichia coli): -2.58%

CC(Cc1ccc(O)c(O)c1)(NN)C(=O)O.O (stereo not drawn)
Inhibition (Staphylococcus aureus): 16.15%
Inhibition (Escherichia coli): 3.56%

CC(C)(C)NC(=O)[C@@H]1C[C@@H]2CCCC[C@@H]2CN1C[C@@H](O)[C@H](Cc1ccccc1)NC(=O)[C@H](CC(N)=O)NC(=O)c1ccc2ccccc2n1.CS(=O)(=O)O [SAQUINAVIR MESYLATE]
Inhibition (Staphylococcus aureus): -19.12%
Inhibition (Escherichia coli): 7.7%

Cn1nnc2c(C(N)=O)ncn2c1=O [TEMOZOLOMIDE]
Inhibition (Staphylococcus aureus): 8.98%
Inhibition (Escherichia coli): 6.63%

CC(C)NCC(O)COc1ccc(CC(N)=O)cc1 (stereo not drawn) [ATENOLOL]
Inhibition (Staphylococcus aureus): 9.69%
Inhibition (Escherichia coli): 2.4%

CC(CCc1ccccc1)NCC(O)c1ccc(O)c(C(N)=O)c1.Cl (stereo not drawn) [LABETALOL HYDROCHLORIDE]
Inhibition (Staphylococcus aureus): 13.4%
Inhibition (Escherichia coli): 1.62%

CC1CNc2c(cccc2S(=O)(=O)N[C@@H](CCCNC(=N)N)C(=O)N2CC[C@@H](C)C[C@@H]2C(=O)O)C1 (stereo partly drawn) [ARGATROBAN]
Inhibition (Staphylococcus aureus): 5.54%
Inhibition (Escherichia coli): -1.85%

CC(=O)Nc1ccc(CC(=O)O)cc1 [ACTARIT]
Inhibition (Staphylococcus aureus): -0.71%
Inhibition (Escherichia coli): 3.54%

CC1(C)O[C@@H]2[C@@H](CO[C@@]3(COS(N)(=O)=O)OC(C)(C)O[C@@H]23)O1 [TOPIRAMATE]
Inhibition (Staphylococcus aureus): 3.5%
Inhibition (Escherichia coli): 6.36%

COc1ccc(/C=C/C(=O)Nc2ccccc2C(=O)O)cc1OC
Inhibition (Staphylococcus aureus): 8.38%
Inhibition (Escherichia coli): -3.33%

COCC1=C(C(=O)OC(C)OC(=O)OC(C)C)N2C(=O)[C@@H](NC(=O)/C(=N\OC)c3csc(N)n3)[C@H]2SC1 (stereo partly drawn) [CEFPODOXIME PROXETIL]
Inhibition (Staphylococcus aureus): -13.09%
Inhibition (Escherichia coli): 5.31%

CC(N/C(=N\C#N)Nc1ccncc1)C(C)(C)C.O (stereo not drawn)
Inhibition (Staphylococcus aureus): -1.94%
Inhibition (Escherichia coli): -6.33%

CC(O)CO.N[C@@H](C(=O)N[C@@H]1C(=O)N2C(C(=O)O)=C(CSc3c[nH]nn3)CS[C@H]12)c1ccc(O)cc1
Inhibition (Staphylococcus aureus): 31.82%
Inhibition (Escherichia coli): 5.65%

CNCCCC12CCC(c3ccccc31)c1ccccc12.Cl [MAPROTILINE HYDROCHLORIDE]
Inhibition (Staphylococcus aureus): 15.07%
Inhibition (Escherichia coli): 6.19%

Cl.O=C(O)/C=C/c1ccc(Cn2ccnc2)cc1
Inhibition (Staphylococcus aureus): -2.16%
Inhibition (Escherichia coli): 6.89%

OCc1cccnc1 [NICOTINYL ALCOHOL]
Inhibition (Staphylococcus aureus): 10.46%
Inhibition (Escherichia coli): 0.45%

O=C(O)c1cc2ccccc2c(Cc2c(O)c(C(=O)O)cc3ccccc23)c1O.OCCOCCN1CCN(C(c2ccccc2)c2ccc(Cl)cc2)CC1 [HYDROXYZINE PAMOATE]
Inhibition (Staphylococcus aureus): 11.96%
Inhibition (Escherichia coli): 0.33%

CN(C/C=C/C#CC(C)(C)C)Cc1cccc2ccccc12.Cl [TERBINAFINE HYDROCHLORIDE]
Inhibition (Staphylococcus aureus): 10.26%
Inhibition (Escherichia coli): 3%

CC(C)(C)NCC(O)COc1cccc2c1CC(O)C(O)C2 (stereo not drawn) [NADOLOL]
Inhibition (Staphylococcus aureus): 16.27%
Inhibition (Escherichia coli): 3.67%

CN(CCOc1ccc(CC2SC(=O)NC2=O)cc1)c1ccccn1.O=C(O)/C=C\C(=O)O (stereo not drawn) [ROSIGLITAZONE MALEATE]
Inhibition (Staphylococcus aureus): 5.02%
Inhibition (Escherichia coli): 0.27%

COc1ccccc1OCC(O)CN1CCN(CC(=O)Nc2c(C)cccc2C)CC1.Cl.Cl (stereo not drawn) [RANOLAZINE HYDROCHLORIDE]
Inhibition (Staphylococcus aureus): 15.16%
Inhibition (Escherichia coli): -4.15%

CC(C)c1ccc2oc3nc(N)c(C(=O)O)cc3c(=O)c2c1 [AMLEXANOX]
Inhibition (Staphylococcus aureus): 16.12%
Inhibition (Escherichia coli): 0.07%

CS(=O)(=O)O.Cc1ccc(NC(=O)c2ccc(CN3CCN(C)CC3)cc2)cc1Nc1nccc(-c2cccnc2)n1 [IMATINIB MESYLATE]
Inhibition (Staphylococcus aureus): 11.51%
Inhibition (Escherichia coli): 2.87%

CC(C)(C)NC(=O)[C@@H]1CN(Cc2cccnc2)CCN1C[C@@H](O)C[C@@H](Cc1ccccc1)C(=O)N[C@H]1c2ccccc2C[C@H]1O.O=S(=O)(O)O [INDINAVIR SULFATE]
Inhibition (Staphylococcus aureus): 6.61%
Inhibition (Escherichia coli): 5.22%

C[C@]12C=CC(=O)C=C1CC[C@@H]1[C@@H]2[C@@H](O)C[C@@]2(C)[C@H]1CC[C@]2(O)C(=O)CO [PREDNISOLONE]
Inhibition (Staphylococcus aureus): 7.56%
Inhibition (Escherichia coli): 7.41%

Nc1nc(=O)c2nc(CNc3ccc(C(=O)N[C@@H](CCC(=O)O)C(=O)O)cc3)cnc2[nH]1 [FOLIC ACID]
Inhibition (Staphylococcus aureus): 10.57%
Inhibition (Escherichia coli): -0.13%

C#C[C@]1(O)CC[C@H]2[C@@H]3CCc4cc(O)ccc4[C@H]3CC[C@@]21C [ETHINYL ESTRADIOL]
Inhibition (Staphylococcus aureus): 1.21%
Inhibition (Escherichia coli): 3.7%

OCCN(CCO)c1nc(N2CCCCC2)c2nc(N(CCO)CCO)nc(N3CCCCC3)c2n1 [DIPYRIDAMOLE]
Inhibition (Staphylococcus aureus): -23.93%
Inhibition (Escherichia coli): 7.34%

NNCCc1ccccc1.O=S(=O)(O)O [PHENELZINE SULFATE]
Inhibition (Staphylococcus aureus): -0.33%
Inhibition (Escherichia coli): 5.31%

CCS(=O)(=O)CCn1c([N+](=O)[O-])cnc1C [TINIDAZOLE]
Inhibition (Staphylococcus aureus): 16.09%
Inhibition (Escherichia coli): -5.72%

CC1(C)S[C@@H]2[C@H](/N=C/N3CCCCCC3)C(=O)N2[C@H]1C(=O)O [AMDINOCILLIN]
Inhibition (Staphylococcus aureus): 10.96%
Inhibition (Escherichia coli): 1.83%

CN(C)CC[C@@H](c1ccc(Cl)cc1)c1ccccn1.O=C(O)/C=C\C(=O)O [DEXCHLORPHENIRAMINE MALEATE]
Inhibition (Staphylococcus aureus): 5.99%
Inhibition (Escherichia coli): 6.96%

COc1ccnc(C[S+]([O-])c2nc3cc(OC(F)F)ccc3[n-]2)c1OC.O.[Na+] (stereo not drawn) [PANTOPRAZOLE SODIUM]
Inhibition (Staphylococcus aureus): 15.25%
Inhibition (Escherichia coli): 1.53%

CCC1=C(C)CN(C(=O)NCCc2ccc(S(=O)(=O)NC(=O)N[C@H]3CC[C@H](C)CC3)cc2)C1=O [GLIMEPIRIDE]
Inhibition (Staphylococcus aureus): 15.98%
Inhibition (Escherichia coli): 1.16%

Cn1cnc([N+](=O)[O-])c1Sc1ncnc2[nH]cnc12 [AZATHIOPRINE]
Inhibition (Staphylococcus aureus): 18.19%
Inhibition (Escherichia coli): 3.51%

N=c1cc(N2CCCCC2)nc(N)n1O
Inhibition (Staphylococcus aureus): 14.68%
Inhibition (Escherichia coli): -3.43%

CC(C)(C)NCC(O)c1ccc(O)c(CO)c1.CC(C)(C)NCC(O)c1ccc(O)c(CO)c1.O=S(=O)(O)O (stereo not drawn) [ALBUTEROL SULFATE]
Inhibition (Staphylococcus aureus): 8.55%
Inhibition (Escherichia coli): 5.03%

Clc1ccc2c(c1)C(N1CCNCC1)=Nc1ccccc1O2 [AMOXAPINE]
Inhibition (Staphylococcus aureus): 3.79%
Inhibition (Escherichia coli): 7%

CCCNC(C)C(=O)Nc1ccccc1C.Cl (stereo not drawn) [PRILOCAINE HYDROCHLORIDE]
Inhibition (Staphylococcus aureus): 16.77%
Inhibition (Escherichia coli): 4.99%

CCCNCC(O)COc1ccccc1C(=O)CCc1ccccc1 (stereo not drawn) [PROPAFENONE]
Inhibition (Staphylococcus aureus): 9.33%
Inhibition (Escherichia coli): 8.72%

CSc1nc2cc(Cl)c(Oc3cccc(Cl)c3Cl)cc2[nH]1 [TRICLABENDAZOLE]
Inhibition (Staphylococcus aureus): 7.06%
Inhibition (Escherichia coli): -5.3%

C[C@]12CCC(=O)C=C1CC[C@@H]1[C@@H]2C(=O)C[C@@]2(C)[C@H]1CC[C@]2(O)C(=O)CO [CORTISONE]
Inhibition (Staphylococcus aureus): 18.73%
Inhibition (Escherichia coli): 3.83%

CC(c1cc2ccccc2s1)N(O)C(N)=O (stereo not drawn) [ZILEUTON]
Inhibition (Staphylococcus aureus): -21.42%
Inhibition (Escherichia coli): 6.17%

COc1cc(/C=C/c2ccc(O)cc2)cc(OC)c1 [PTEROSTILBENE]
Inhibition (Staphylococcus aureus): 13.68%
Inhibition (Escherichia coli): 1.16%

CC(=O)/N=c1/sc(S(N)(=O)=O)nn1C [METHAZOLAMIDE]
Inhibition (Staphylococcus aureus): 5.78%
Inhibition (Escherichia coli): 3.59%

CC(C)(S)C(N)C(=O)O (stereo not drawn) [DL-PENICILLAMINE]
Inhibition (Staphylococcus aureus): 15.93%
Inhibition (Escherichia coli): -3.28%
